Screening data from PubChem BioAssay.
TLR9-MyD88 inh = inhibitors of human TLR9-MyD88 binding. Q9NR96+Q99836. CHO BLA complementation TLR9-MyD88, CCF4 FRET ratio. inhibition, % at 4.98 µM. 0.21% of 340,000 active. AID 504734;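 active = inhibition above the mean over all tested compounds plus 3 SD, cut at about 21% in these data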;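 note: 0% = DMSO only wells and 100% = clavulanate BLA inhibitor control wells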
TLR4 MyD88 comp = TLR4-MyD88 interaction inhibition in cells; HeLa CL3-4 TLR4/MyD88 BLA complementation, FRET ratio; inhibition, % at 8.4 µM; 0.18% of 200,000 active; in the data active = inhibition above about 25%;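 note: 0% = vehicle and 100% = reference inhibitor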
Target sequence (O00206 whole entry, looked up): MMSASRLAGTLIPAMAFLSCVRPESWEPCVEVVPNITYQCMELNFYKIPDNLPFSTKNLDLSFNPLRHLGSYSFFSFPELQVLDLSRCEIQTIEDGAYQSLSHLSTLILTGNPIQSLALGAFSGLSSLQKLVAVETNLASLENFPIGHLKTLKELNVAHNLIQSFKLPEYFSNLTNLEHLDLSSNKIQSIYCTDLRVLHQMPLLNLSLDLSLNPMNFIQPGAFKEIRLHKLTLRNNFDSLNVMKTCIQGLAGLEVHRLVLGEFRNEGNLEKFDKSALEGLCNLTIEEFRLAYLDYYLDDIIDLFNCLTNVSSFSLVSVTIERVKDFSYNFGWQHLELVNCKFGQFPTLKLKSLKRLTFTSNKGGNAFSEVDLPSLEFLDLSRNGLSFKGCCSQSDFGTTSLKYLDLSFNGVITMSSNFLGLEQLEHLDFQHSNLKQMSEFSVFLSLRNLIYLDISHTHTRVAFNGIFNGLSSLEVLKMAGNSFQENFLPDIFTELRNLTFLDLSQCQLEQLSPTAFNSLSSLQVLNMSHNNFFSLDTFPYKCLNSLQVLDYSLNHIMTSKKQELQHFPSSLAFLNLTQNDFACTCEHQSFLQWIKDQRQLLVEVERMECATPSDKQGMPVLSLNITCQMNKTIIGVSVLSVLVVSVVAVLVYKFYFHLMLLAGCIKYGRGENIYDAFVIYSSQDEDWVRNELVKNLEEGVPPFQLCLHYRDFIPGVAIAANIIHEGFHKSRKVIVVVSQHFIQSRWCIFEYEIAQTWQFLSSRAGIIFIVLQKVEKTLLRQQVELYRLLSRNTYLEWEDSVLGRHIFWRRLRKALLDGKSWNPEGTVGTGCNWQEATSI
Target sequence (Q99836 whole entry, looked up): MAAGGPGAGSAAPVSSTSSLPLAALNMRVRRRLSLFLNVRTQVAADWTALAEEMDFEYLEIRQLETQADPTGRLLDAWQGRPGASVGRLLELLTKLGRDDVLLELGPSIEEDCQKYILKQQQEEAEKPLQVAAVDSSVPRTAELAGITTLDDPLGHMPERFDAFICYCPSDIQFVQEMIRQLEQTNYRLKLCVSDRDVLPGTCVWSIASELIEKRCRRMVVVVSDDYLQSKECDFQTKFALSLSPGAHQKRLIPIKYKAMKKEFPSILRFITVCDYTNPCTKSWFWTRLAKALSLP
PRMT1 inh = PRMT1 (human) inhibition, primary screen. inhibition, % at 2.79 µM. AID 652257. 1.3% of 370,000 active. recombinant PRMT1, activity-based probe fluorescence polarization;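 active = inhibition above about 21% made by adding two undisclosed values, limit read from the data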
rCAG binder = molecules binding r(CAG) RNA repeats; inhibition, % at 3 µM; r(CAG) RNA repeat, TO-PRO-1 dye displacement fluorescence; 1.3% of 370,000 active;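 active = inhibition above the plate cutoff, the mean of all test compounds on that plate plus 3 SD, cut at about 35% in these data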;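 note: 0% = DMSO alone and 100% = 100 µM mitoxantrone as full dye displacement; higher means more dye released from RNA so lower well fluorescence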
NOD2-RIPK2 inh = blocks binding of human NOD2 to RIPK2. O43353. CHO BLA complementation NOD2-RIPK2, CCF4 ratio. inhibition, % at 4.98 µM. 0.38% of 360,000 active; in the data active = inhibition above about 21%;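 note: 0% = vehicle only and 100% = reference blocker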
ABHD5 PLIN5 PPI = inhibitors of human ABHD5-perilipin-5 interaction. Split G. princeps luciferase complementation, luminescence, 4 h. 0.78% of 360,000 active. AID 602281. Q00G26+Q8WTS1. inhibition, % at 4 µM;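 active = inhibition above the mean inhibition across every tested compound plus 3 SD, cut at about 22% in these data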;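 note: 0% = DMSO only wells and the 100% control is not disclosed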
NOD2-RIPK2 conf = confirmation of human NOD2-RIPK2 interaction inhibitors | inhibition, % at 4.98 µM | 70% of 1,200 active | CHO cells, NOD2-RIPK2 BLA complementation, CCF4 FRET | shares compounds with NOD2-RIPK2 inh;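 active = mean inhibition across replicates above a set limit taken from the earlier primary screen, cut at about 21% in these data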;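 note: 0% = DMSO-only wells and the high end = clavulanate BLA-blocked wells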
BLA counter = hits BLA reporter in NOD2-RIPK2 inhibitor counterscreen. shares compounds with NOD2-RIPK2 inh. CHO BLA reporter, CCF4 FRET ratio. inhibition, % at 4.98 µM. 57% of 1,200 active. AID 624371;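 active = mean inhibition above the low-control mean inhibition plus three low-control SD, cut at about 11% in these data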;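 note: 0% = DMSO only wells and 100% = clavulanate high control wells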
Active calls of the source: *; i = inactive; · = not tested or not shown; ! = not confirmed by another sample. Compounds with a hit are over-represented: about 3.3% of the library has one in this group of screens.

SMILES	TLR9-MyD88 inh	TLR4 MyD88 comp	PRMT1 inh	rCAG binder	NOD2-RIPK2 inh	ABHD5 PLIN5 PPI	NOD2-RIPK2 conf	BLA counter
Cc1cc(NC(=O)CCN2C(=O)/C(=C/c3ccccc3Cl)SC2=S)no1	0.3	-13.4	-1.3	3.4	33.9*	-0.7	-10.5	-1.6
OC[C@@H]1[C@@H](c2ccc(Cl)cc2)C(c2cccc(Cl)c2)=NN1c1ccccc1	1.7	·	3.2	9.2	34.3*	-13.1	29.7*	59.4*
CCOC(=O)C1CCN(CC(=O)Nc2cc(S(=O)(=O)N3CCCCC3)ccc2Cl)CC1	-1.7	·	-1.2	-7.9	-6.7	-1.1	·	·
Cc1ccc2cc(CN(CCO)Cc3nnnn3Cc3ccc(F)cc3)c(=O)[nH]c2c1	-5.7	-1.5	4.2	-1.0	0.3	-6.7	·	·
COc1ccc(CN2C(=O)C(CC(=O)NC3CCCCC3)CC(C(=O)N(C)C)=C2C)cc1 (centres undefined)	-4.0	·	3.5	-2.1	3.8	8.6	·	·
COc1ccc(NS(=O)(=O)c2ccc3ccccc3c2)c2ncccc12	12.6	·	-3.5	8.9	28.9*	8.3	30.1*	17.4*
Cc1oc2ncnc(N)c2c1C	5.3	7.5	-2.8	3.1	7.7	-1.6	·	·
COc1cccc(N2CCN(S(=O)(=O)c3c(C)[nH]c(C)c3C(=O)N3CCCC3)CC2)c1	-5.0	·	-0.7	0.0	22.6*	7.5	1.4	-2.5
CCCCNC(=O)Nc1nnc(C(C)(C)C)s1	0.4	·	-1.8	2.5	-6.2	2.7	·	·
COc1ccc(CCc2nnc(CCC(=O)NCc3cnc4ccccn34)o2)cc1	5.5	0.4	0.2	-2.9	-6.6	6.0	·	·
O=C(Nc1ccc(N2CCOCC2)cc1)c1ccc2nc(-c3ccco3)c(-c3ccco3)nc2c1	-5.4	5.4	2.4	15.9	-8.4	0.0	·	·
Cc1ccc(/C=C2\Oc3c(ccc(O)c3CN3CCN(C)CC3)C2=O)cc1	11.7	12.0	13.3	-9.8	28.6*	5.5	20.6	24.9*
Cc1cc(C(F)(F)F)c2c(N)c(C(=O)NCc3ccc(Cl)cc3)sc2n1	·	·	1.2	4.0	23.5*	-5.7	23.1*	21.3*
CC1(C(=O)NS(=O)(=O)c2ccccc2)CCN1C(=O)c1ccc(C2CCCCC2)cc1 (centres undefined)	·	·	3.0	18.1	-10.2	4.0	·	·
CC(=O)c1ccc(OCCCC(=O)Nc2ccc(C)c(S(=O)(=O)N3CCCCC3)c2)cc1	-8.1	·	-1.3	-1.1	36.3*	-3.9	-7.1	-6.7
Cc1ccccc1NC(=O)N(O)C1(C#N)CCCCC1	0.6	·	-2.9	0.9	-3.3	5.0	·	·
OCC[C@@H]1C[C@H](O)[C@@H](O)[C@@]2(OCCc3cc(Cl)ccc32)O1	·	·	-0.6	0.7	-4.6	-0.3	·	·
CC(C)(C)OC(=O)N1CCC(N[C@@H](Cc2c[nH]c3ccccc23)C(=O)NCC(c2ccccc2)c2ccccc2)(C(=O)NC2CCCCC2)CC1	·	·	1.4	·	·	·	·	·
CN(CC(=O)Nc1ccccc1Cl)C(=O)COC(=O)c1nc(Cl)c(Cl)c(Cl)c1Cl	15.3	·	1.2	2.1	23.9*	1.1	28.1*	9.3
COC(=O)c1cc2c(cc1NC(=O)CSCCc1ccccn1)OCO2	-2.8	-5.7	4.1	4.7	24.5*	3.6	3.7	-1.1
CN(C)Cc1c(O)ccc2cc(-c3nc4ccccc4n3C)c(=O)oc12	20.6	·	8.8	-2.3	31.4*	7.1	32.6*	57.7*
CC1=CC(=O)C=C(C)C1=NOS(=O)(=O)c1ccccc1	-0.6	2.2	10.8	-3.6	26.5*	-18.3	31.0*	-4.1
CN(C)CCNC(=O)c1ccc2nc([C@@H]3O[C@H](CO)[C@H](O)[C@H](O)[C@H]3O)[nH]c2c1	·	·	4.0	2.8	3.7	0.2	·	·
CC(Oc1cc(F)ccc1[N+](=O)[O-])C(=O)N(C)CC(=O)Nc1ccccc1C(F)(F)F (centres undefined)	-4.8	0.8	1.9	-3.2	-4.1	0.4	·	·
O=c1[nH][nH]c2c1[C@@H](c1ccc(F)cc1)O[C@H](C1CCCCC1)C2	·	·	3.4	14.5	-6.2	10.3	·	·
SMILES	TLR9-MyD88 inh	TLR4 MyD88 comp	PRMT1 inh	rCAG binder	NOD2-RIPK2 inh	ABHD5 PLIN5 PPI	NOD2-RIPK2 conf	BLA counter
Cc1cc(C(=O)CN2C(=O)c3cccc(N)c3C2=O)c(C)n1Cc1cccs1	19.9	21.9	4.1	2.6	23.8*	-3.9	28.8*	41.8*
CCOc1ccc2ccccc2c1/C=N/NC(=O)CNC(=O)c1ccccc1F	-5.4	·	-3.4	1.5	-1.1	5.3	·	·
COc1cc2ccc(=O)oc2cc1O	-8.7	·	-1.3	-2.0	29.6*	3.8	20.9	38.5*
COc1ccc(-c2cc(-c3nc4ccccn4c3NCc3ccccc3)ccc2OC)cc1	-4.6	·	4.2	0.4	29.1*	0.3	20.9	5.8
CCOC(=O)/C=c1/s/c(=C/c2ccc3cc(OC)ccc3c2)c(=O)n1CC(=O)NCc1ccc2c(c1)OCO2	-4.2	·	0.7	7.4	25.0*	-4.3	44.1*	53.1*
CC(=O)Oc1ccc2cc(-c3cccnc3)c(=O)oc2c1	8.6	·	-0.8	0.7	30.5*	14.8	29.6*	44.6*
Cc1ccc(NC(=O)COc2ccc(N(C)C(=O)C(C)(C)C)cc2)cc1S(=O)(=O)N1CCCCC1	0.3	·	-3.6	1.8	4.4	9.1	·	·
CCCCNC(=O)C(NC(=O)c1ccc(-c2ccccc2)cc1)C(=O)c1ccccc1 (centres undefined)	·	·	-2.9	2.8	-16.7	-14.6	·	·
C/C(=N\NC(=O)c1cc(-c2ccncc2)nc2ccccc12)c1ccc(N2CCOCC2)cc1	7.4	-11.7	1.9	8.6	24.3*	0.4	5.5	1.7
O=[N+]([O-])c1c(NCCCO)cc(Sc2nc3ccccc3s2)c2nonc12	40.0*	12.3	·	·	91.9*	58.2*	81.8*	29.3*
CN1CCN(c2ccc(S(=O)(=O)N3CCCCC3)cc2NC(=O)/C=C/c2ccc(Cl)c([N+](=O)[O-])c2)CC1	8.2	·	-3.1	7.0	22.0*	6.9	30.3*	-9.7
CC(C)Oc1ccc(CNC(=O)Cn2ccc3cc(S(=O)(=O)N4CCCC4)ccc32)cc1	2.5	·	0.8	0.5	26.6*	-4.0	-3.8	-0.6
CCCCNc1c(-c2ccc(OC)c(SC3CCCCC3)c2)nc2ccc(C)cn12	-7.1	·	4.2	5.6	52.5*!	-12.6	20.3	10.1
CCC(C)Sc1cccc(-c2nc3ccc(C)cn3c2NC2CCCCC2)c1 (centres undefined)	1.3	·	0.2	-2.2	-8.8	-24.2	·	·
CC(C)(C)OC(=O)NCCCCCNC(=O)c1[nH]cnc1C(=O)N[C@@H](Cc1ccccc1)C(=O)OC(C)(C)C	6.9	·	·	·	31.0*	3.4	16.2	-9.2
Cc1cc(NC(=O)CSCC(=O)OCc2nnc(-c3ccc(F)cc3)o2)no1	4.4	·	2.7	1.0	0.5	2.3	·	·
FC(F)(F)c1ccccc1-c1ccc2nncn2c1	·	·	-3.1	2.8	23.1*	1.6	-5.8	0.5
